Calls of active or inactive are those of the source. Unless noted, how the calls were made is not given here.
Key:
[1] = compounds binding Alexa647 anti-His antibody – biochemical, small-molecule microarray, 635 nm fluorescence, artefact control for SMM control protein annotation, primary screen (AID 1128); conditions: higher = more signal;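 further: score merges feature fluorescence with signal-to-noise for each printed compound spot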
[2] = system: Human papillomavirus type 1a E7 protein (residues 1-88); experiment: HPV1a E7 small-molecule binders, primary screen, biochemical, small-molecule microarray, residues 1-88, 635 nm (AID 1129); conditions: small-molecule microarray binding, fluorescence 635 nm; higher = more signal
[3] = target: Focal adhesion kinase 1 (Homo sapiens) (UniProt Q05397); experiment: PTK2 protein binding on printed compound slides – biochemical, small-molecule microarray, 635/667 nm fluorescence, BSA, DTT, primary screen (AID 1130); conditions: 635 nm fluorescence, higher = more signal;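 further: composite of spot emission at 667 nm and signal to noise over triplicate slides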
Sequence of Focal adhesion kinase 1 (Homo sapiens) (Q05397 whole entry, looked up): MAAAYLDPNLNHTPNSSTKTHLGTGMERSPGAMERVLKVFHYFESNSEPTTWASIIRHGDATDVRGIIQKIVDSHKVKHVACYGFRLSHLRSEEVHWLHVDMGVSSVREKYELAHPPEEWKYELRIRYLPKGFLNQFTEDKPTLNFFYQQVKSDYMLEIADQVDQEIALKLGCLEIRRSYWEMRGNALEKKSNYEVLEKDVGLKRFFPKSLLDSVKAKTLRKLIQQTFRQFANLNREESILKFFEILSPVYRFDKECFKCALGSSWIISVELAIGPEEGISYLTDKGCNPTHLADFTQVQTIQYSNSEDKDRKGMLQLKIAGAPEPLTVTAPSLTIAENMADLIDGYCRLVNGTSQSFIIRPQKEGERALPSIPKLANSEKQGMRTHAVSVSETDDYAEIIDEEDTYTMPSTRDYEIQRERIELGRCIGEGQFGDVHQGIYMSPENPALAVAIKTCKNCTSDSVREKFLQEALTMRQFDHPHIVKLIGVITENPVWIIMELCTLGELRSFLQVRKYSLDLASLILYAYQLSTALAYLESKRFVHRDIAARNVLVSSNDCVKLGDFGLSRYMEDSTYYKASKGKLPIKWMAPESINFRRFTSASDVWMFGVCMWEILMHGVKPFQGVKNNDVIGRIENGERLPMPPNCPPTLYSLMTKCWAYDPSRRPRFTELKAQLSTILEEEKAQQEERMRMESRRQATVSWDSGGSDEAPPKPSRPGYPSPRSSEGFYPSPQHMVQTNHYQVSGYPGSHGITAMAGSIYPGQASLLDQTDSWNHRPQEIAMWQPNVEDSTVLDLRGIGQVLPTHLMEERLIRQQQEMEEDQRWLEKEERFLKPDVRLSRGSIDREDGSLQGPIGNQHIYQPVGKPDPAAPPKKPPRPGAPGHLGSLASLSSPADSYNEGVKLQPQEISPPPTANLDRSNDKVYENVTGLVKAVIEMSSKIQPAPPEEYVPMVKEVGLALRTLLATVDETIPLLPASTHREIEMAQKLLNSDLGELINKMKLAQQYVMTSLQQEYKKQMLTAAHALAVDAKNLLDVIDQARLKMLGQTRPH

[4] = system: Fibrinogen (Alexa647-labelled); experiment: Alexa647-fibrinogen binding to printed small molecules – biochemical, small-molecule microarray, 635/667 nm fluorescence, artefact control for SMM control-protein annotation, profiling panel (AID 1131); conditions: fibrinogen-A647 binding fluorescence, higher = more signal;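 further: z-score merges 667 nm fluorescence with per-spot signal-to-noise over triplicate slides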
[5] = target: Follistatin (Homo sapiens) (UniProt P19883); experiment: FST protein binding to printed compounds – biochemical, small-molecule microarray, 635/667 nm fluorescence, primary screen (AID 1132); conditions: 635 nm fluorescence, higher = more signal
Sequence of Follistatin (Homo sapiens) (P19883 whole entry, looked up): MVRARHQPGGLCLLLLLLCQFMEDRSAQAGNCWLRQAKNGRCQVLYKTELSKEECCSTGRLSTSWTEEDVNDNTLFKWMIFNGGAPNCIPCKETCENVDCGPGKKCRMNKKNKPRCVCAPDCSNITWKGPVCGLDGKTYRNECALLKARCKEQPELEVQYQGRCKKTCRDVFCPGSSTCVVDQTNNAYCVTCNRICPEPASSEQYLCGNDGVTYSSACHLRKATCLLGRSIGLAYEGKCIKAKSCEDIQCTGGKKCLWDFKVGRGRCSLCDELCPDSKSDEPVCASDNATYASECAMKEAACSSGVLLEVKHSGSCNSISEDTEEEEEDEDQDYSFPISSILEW

[6] = target: Fibroblast growth factor 2 (Homo sapiens) (UniProt P09038); experiment: basic fibroblast growth factor binding to printed compounds – biochemical, small-molecule microarray, 635/667 nm fluorescence, primary screen (AID 1133); conditions: FGF2, fluorescence 635/667, higher = more signal
Sequence of Fibroblast growth factor 2 (Homo sapiens) (P09038 whole entry, looked up): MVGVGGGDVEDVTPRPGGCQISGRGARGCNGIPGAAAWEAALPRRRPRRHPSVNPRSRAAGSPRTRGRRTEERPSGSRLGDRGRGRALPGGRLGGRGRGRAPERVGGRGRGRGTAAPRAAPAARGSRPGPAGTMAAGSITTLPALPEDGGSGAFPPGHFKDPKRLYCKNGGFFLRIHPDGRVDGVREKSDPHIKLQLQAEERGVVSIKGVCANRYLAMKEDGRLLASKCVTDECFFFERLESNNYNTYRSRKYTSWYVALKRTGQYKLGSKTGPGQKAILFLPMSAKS

[7] = JC-1 mitochondrial potential readout, lung cancer cells – cell-based, A549, JC-1 fluorescence, basal, 24 h, 100 nL, profiling panel (AID 1138); conditions: higher = more signal;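 further: A549 lung adenocarcinoma cells under basal conditions with no added stimulus; test concentration not given here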
Lefty1 = Lefty1 protein binding to printed compounds – biochemical, small-molecule microarray, 635/667 nm fluorescence, primary screen (AID 1139); conditions: fluorescence 635/667, higher = more signal
[8] = system: wheat germ agglutinin (Triticum aestivum), Alexa647-labelled; experiment: Alexa647-WGA lectin binding to printed small molecules – biochemical, small-molecule microarray, 635/667 nm fluorescence, artefact control for SMM control-protein annotation, profiling panel (AID 1140); conditions: WGA-A647 binding, 635 nm fluorescence, higher = more signal;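 further: score merges 667 nm feature emission with signal to noise over triplicate slides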
[9] = target: Luciferin 4-monooxygenase (Photinus pyralis) (UniProt P08659); experiment: inhibition of purified Photinus pyralis luciferase – biochemical, luminescence, purified enzyme, 2006 set, primary screen (AID 1141); conditions: purified firefly luciferase, SteadyGlo luminescence, 30 min; higher = more signal, called active from +8 up or from −8 down;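 further: cell-free assay with purified firefly luciferase at 100 ng per well in PBS; test concentration not given here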
Sequence of Luciferin 4-monooxygenase (Photinus pyralis) (P08659 whole entry, looked up): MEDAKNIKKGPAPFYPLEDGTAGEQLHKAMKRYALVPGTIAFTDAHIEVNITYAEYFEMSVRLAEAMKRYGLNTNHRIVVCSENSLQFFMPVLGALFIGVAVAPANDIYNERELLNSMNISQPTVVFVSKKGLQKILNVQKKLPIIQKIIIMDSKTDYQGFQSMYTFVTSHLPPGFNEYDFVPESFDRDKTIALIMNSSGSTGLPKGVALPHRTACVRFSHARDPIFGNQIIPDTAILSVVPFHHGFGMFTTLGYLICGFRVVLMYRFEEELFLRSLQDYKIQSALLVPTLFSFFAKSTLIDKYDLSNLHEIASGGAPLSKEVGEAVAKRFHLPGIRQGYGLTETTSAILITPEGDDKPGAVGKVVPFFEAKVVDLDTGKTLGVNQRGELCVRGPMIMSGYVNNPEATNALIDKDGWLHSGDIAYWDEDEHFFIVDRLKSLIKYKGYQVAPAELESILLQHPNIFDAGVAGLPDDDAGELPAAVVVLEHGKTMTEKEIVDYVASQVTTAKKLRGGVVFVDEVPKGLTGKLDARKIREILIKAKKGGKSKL

[10] = system: Wnt5a (protein binding on small-molecule microarray); experiment: small molecules binding Wnt5a protein – biophysical, small-molecule microarray, 635/667 nm fluorescence, primary screen (AID 1142); conditions: 635 nm fluorescence, higher = more signal;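 further: fluorescence read at 667 nm with signal to noise per printed feature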
[11] = ATP-based viability of Huh7 replicon cells – cell-based, CellTiter-Glo luminescence, basal, 48 h, cytotoxicity control for HCV replication inhibitor project, primary screen (AID 1143); conditions: higher = more signal, called active from +8 up or from −8 down;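 further: Huh7 hepatoma cells carrying a hepatitis C replication reporter with no stimulus; test concentration not given here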
[12] = Pseudomonas biofilm growth suppression – PAO1 strain, BacTiter-Glo luminescence, LB-PBS, primary screen (AID 1144); conditions: P. aeruginosa PAO1 biofilm, 12 h, higher = more signal
[13] = basal CRE-LacZ reporter activity in PC12 – cell-based, unstimulated, primary screen (AID 1145); conditions: no forskolin, luminescence, 4.5 h, higher = more signal, called active from +8 up or from −8 down
[14] = forskolin-driven CRE-LacZ activity in PC12 – cell-based, CRE-LacZ reporter, forskolin-stimulated, primary screen (AID 1146); conditions: luminescence, 4.5 h, higher = more signal, called active from +8 up or from −8 down;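 further: PC12 cells with 6xCRE LacZ reporter stimulated by forskolin 10 µM; beta-galactosidase reporter signal reflecting CREB driven transcription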
[15] = target: Streptavidin (Streptomyces avidinii) (UniProt P22629); experiment: compounds binding control protein streptavidin – biophysical, small-molecule microarray, 635/667 nm fluorescence, artefact control for SMM compound annotation, primary screen (AID 1147); conditions: higher = more signal;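 further: signal reflects streptavidin binding to arrayed compounds as a control protein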
Sequence of Streptavidin (Streptomyces avidinii) (P22629 whole entry, looked up): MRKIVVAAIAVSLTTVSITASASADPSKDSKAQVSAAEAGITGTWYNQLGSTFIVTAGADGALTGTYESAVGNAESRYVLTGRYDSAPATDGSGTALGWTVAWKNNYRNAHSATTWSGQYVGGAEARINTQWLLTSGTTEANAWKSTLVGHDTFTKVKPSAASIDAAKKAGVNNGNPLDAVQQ

[16] = probe aInhba binding on compound microarray – biochemical, small-molecule microarray, 635/667 nm fluorescence, primary screen (AID 1148); conditions: higher = more signal;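 further: score merges 667nm spot fluorescence with signal-to-noise for antibody binding to printed compounds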
Torsin-1A (Homo sapiens) [17] = target: Torsin-1A (Homo sapiens) (UniProt O14656); experiment: TOR1A wild-type binding on microarray – cell lysate, small-molecule microarray, lysate, 635/667 nm, primary screen (AID 1149); conditions: COS7 hTOR1A-WT lysate, 635 nm fluorescence, higher = more signal
Sequence of Torsin-1A (Homo sapiens) (O14656 whole entry, looked up): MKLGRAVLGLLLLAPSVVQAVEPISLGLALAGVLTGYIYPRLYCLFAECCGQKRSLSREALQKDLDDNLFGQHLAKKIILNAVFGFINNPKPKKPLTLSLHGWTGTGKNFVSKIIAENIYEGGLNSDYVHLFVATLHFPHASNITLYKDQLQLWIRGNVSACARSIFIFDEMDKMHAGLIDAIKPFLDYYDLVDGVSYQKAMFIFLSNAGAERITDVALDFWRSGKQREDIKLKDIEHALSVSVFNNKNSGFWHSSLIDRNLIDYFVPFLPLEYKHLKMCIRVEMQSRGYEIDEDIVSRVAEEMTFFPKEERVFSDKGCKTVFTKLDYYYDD

Torsin-1A (Homo sapiens) [18] = target: Torsin-1A (Homo sapiens) (UniProt O14656); experiment: torsin A mutant lysate binding on microarrays – cell lysate, small-molecule microarray, COS7 lysate, 635/667 nm fluorescence, primary screen (AID 1150); conditions: COS7 hTOR1A mutant lysate, 635 nm fluorescence, higher = more signal;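 further: score pools 667 nm emission and signal to noise measuring lysate protein binding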
[19] = system: Sonic hedgehog protein (Shh); experiment: Sonic hedgehog microarray binding compounds – biochemical, small-molecule microarray, 635/667 nm fluorescence, primary screen (AID 1151); conditions: 635 nm fluorescence, higher = more signal;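 further: Shh protein binding to compounds spotted on small-molecule microarray slides; score combines spot fluorescence intensity with signal-to-noise across triplicate slides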

SMILES	composite z-score [1]	composite z-score [2]	composite z-score [3]	composite z-score [4]	composite z-score [5]	composite z-score [6]	z-score [7]	composite z-score (Lefty1)	composite z-score [8]	z-score [9]	composite z-score [10]	z-score [11]	z-score [12]	z-score [13]	z-score [14]	composite z-score [15]	composite z-score [16]	composite z-score (Torsin-1A (Homo sapiens) [17])	composite z-score (Torsin-1A (Homo sapiens) [18])	composite z-score [19]
COCCOC(=O)N1C(=O)[C@@]2(c3ccccc31)[C@H](C(N)=O)[C@H]1C(=O)O[C@H](c3ccccc3)[C@H](c3ccccc3)N1[C@@H]2c1ccc(OCCO)cc1	0.918	1.24	0.451	0.927	1.11	0.807	0.101	0.619	0.982	0.346 (inactive)	0.62	-1.57 (inactive)	-0.762 (inactive)	-1.28 (inactive)	-1.15 (inactive)	0.554	0.0155	1.13	1.14	1.9
O=C1C2C=CC(C(O)c3cccs3)N(Nc3ccccc3)C2C(=O)N1c1ccccc1 (stereo not given)	-0.0476	-0.741	0.948	0.183	0.761	-0.473	-0.4	-0.289	0.253	-0.802 (inactive)	0.114	-2.55 (inactive)	-0.991 (inactive)	-0.136 (inactive)	0.592 (inactive)	0.195	-0.0604	-0.372	-0.629	0.0003
COc1ccc(NN2C(C(O)c3cc(C(F)(F)F)cc(C(F)(F)F)c3)C=CC3C(=O)N(C4CCCCC4)C(=O)C32)cc1 (stereo not given)	0.764	1.1	0.359	0.895	0.544	-0.0047	-0.822	-0.364	1.2	0.36 (inactive)	0.397	-2.42 (inactive)	-1.1 (inactive)	-0.723 (inactive)	-0.504 (inactive)	0.837	1.19	0.408	1.19	-0.0356
CCCC[C@@H](O)C1=C(COC)Cn2c(=O)n(-c3ccccc3)c(=O)n2[C@H]1CO	0.0209	-0.155	-0.109	0.894	-0.266	0.0646	-0.239	-0.0726	0.858	-1.65 (inactive)	-0.296	-0.915 (inactive)	-0.313 (inactive)	-0.0487 (inactive)	-1.11 (inactive)	-0.538	-0.128	-0.527	-0.577	0.223
COC(=O)Cn1c(C(=O)N(C)C)cc2c1C[C@H]1CN(C(=O)c3ccccc3)[C@@](Cc3ccc(OC)cc3)(C(=O)OC)[C@@H]21	0.817	0.845	0.263	0.605	0.371	-0.159	0.834	-0.351	0.86	0.923 (inactive)	1.09	-1.99 (inactive)	0.655 (inactive)	0.966 (inactive)	0.353 (inactive)	0.896	0.438	0.244	0.0985	-0.333
